Inhibition data for 75 compounds are collected here from PubChem BioAssay AID651610 (Broad Institute, 2012).

The campaign covered roughly 360,000 compounds. About 3,900 (1.1%) were called active. The entries come from a sample that favours actives as a whole. Unmarked numbers belong to inactive results.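 How the source made its calls: active means mean replicate inhibition score of at least 50 and every replicate individually at or above 50; inconclusive means only one of the two criteria met; inactive means mean below 50 and not all replicates reaching 50.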

The experiment in a line: blockers of JRFL envelope-mediated fusion – HeLa-JRFL effector, CEM21 target cells, luciferase, primary screen (AID 651610).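 Further: 0% = plate neutral controls and 100% = maraviroc near 300 nM.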 The conditions noted are these: HeLa-JRFL Env/CEM21 cell fusion, hits give high values; at 16.7 µM unless noted.
Turning to `COc1ccc(N(CC(=O)Nc2cccc3ccccc23)S(C)(=O)=O)c(OC)c1`, the inhibition (in general, the relative decrease from the control value, in per cent) is 4.71% [at 12.3 µM].

For `Cn1c(CNC(=O)c2ccco2)nnc1SCC(=O)N1CCN(c2ccccc2)CC1`, the inhibition is -10.4% [at 12.3 µM].

On to `CCn1c(=S)[nH]c2sc3c(c2c1=O)CCCCC3`, for which the inhibition is -33.7% [at 12.3 µM].

Consider `O=C(NCC[C@H]1CC[C@@H](NC(=O)C2CC2)[C@H](CO)O1)c1ccc(F)cc1`, for which the inhibition is 13.4%.

Turning to `Cc1ccc(C(=O)NC23CC4CC(CC(C4)C2)C3)c(Cl)c1`, the inhibition is -0.699% [at 12.3 µM].

With `CN1C(=O)c2cc(NC(=O)c3ccc4c(c3)OCO4)ccc2OC[C@@H]2O[C@H](CC(=O)O)CC[C@H]21`, the inhibition is -18.9%.

Take `COc1ccc(CCNC(=O)CSc2nc(-c3ccc(OC)c(OC)c3)ccc2C#N)cc1`: the inhibition was 4.49% [at 12.3 µM].

`CC(C)NC(=O)Nc1ccc2c(c1)C(=O)N([C@H](C)CO)C[C@H](C)[C@@H](CN(C)Cc1ccc(C(F)(F)F)cc1)OCCCC[C@@H](C)O2`: the inhibition was 76.6% [at 12.3 µM] (active).

In the case of `C[C@@H]1CN([C@H](C)CO)C(=O)c2cc(NC(=O)Nc3ccccc3)ccc2O[C@H]1CN(C)S(=O)(=O)c1ccc(F)cc1`, the inhibition is -5.96%.

`CN(C)c1ccc2c(c1)[C@@H]1C[C@@H](CC(=O)NCc3ccccn3)O[C@H](CO)[C@@H]1O2`: the inhibition was 6.38%.

`O=C(C[C@H]1C[C@@H]2c3cc(NS(=O)(=O)c4ccc(F)cc4)ccc3O[C@@H]2[C@@H](CO)O1)NCc1cccc(F)c1`: the inhibition is 10.7%.

For the compound `CCCCOCCCNC(=O)C[C@@H]1C[C@@]2(C(=O)OCC)CCCC=C2N(CCC2=CCCCC2)C1=O`, the inhibition was 34.4% [at 12.3 µM].

In the case of `C[C@@H]1CN([C@@H](C)CO)C(=O)c2cc(NS(C)(=O)=O)ccc2O[C@@H](C)CCCCO[C@@H]1CN(C)S(=O)(=O)c1cn(C)cn1`, the inhibition was -12%.

For the compound `COc1ccccc1-c1c(C#N)c(N)nc2c1CCC2`, the inhibition was 24% [at 12.3 µM].

As for `C[C@H]1CN([C@@H](C)CO)C(=O)c2cc(NC(=O)Nc3cccc4ccccc34)ccc2O[C@@H]1CN(C)C`, the inhibition is 3.97%.

With `CCC(=O)N1C[C@H](C)[C@@H](OC)CN(C)C(=O)c2cc(NC(=O)c3cnccn3)ccc2OC[C@@H]1C`, the inhibition is -0.896%.

On to `CC1=C(C(=O)N(C(C)C)C(C)C)CC(CC(=O)NCC2CCCCC2)C(=O)N1Cc1ccccc1` (stereo not given), for which the inhibition is 61.4% [at 12.3 µM] (active).

In the case of `Cc1ccc(Cc2c(-c3ccc(Cl)cc3)nc3c4ccccc4ccn23)cc1`, the inhibition is 0.563% [at 12.3 µM].

With `COc1ccc(NC(=O)N(C)C[C@@H]2Oc3ccc(NS(=O)(=O)c4ccc(C)cc4)cc3CC(=O)N([C@@H](C)CO)C[C@H]2C)cc1`, the inhibition was 4.71%.

Consider `C[C@@H]1CCCCO[C@@H](CN(C)Cc2ccc(C(F)(F)F)cc2)[C@H](C)CN([C@H](C)CO)C(=O)c2cc(NS(=O)(=O)c3ccc(F)cc3)ccc2O1`, for which the inhibition was 32.9%.

With `COc1ccc(Oc2cn[nH]c2-c2ccc(OC)cc2O)cc1`, the inhibition is 4.87% [at 12.3 µM].

For the compound `CN(Cc1c(F)cccc1Cl)C(=O)COC(=O)Cn1cnc2ccccc2c1=O`, the inhibition is 63.4% [at 12.3 µM] (active).

Regarding `Cn1cccc1Cc1nnc(SCC(=O)NCCc2ccccc2)n1-c1ccc(F)cc1`, the inhibition was 16% [at 12.3 µM].

As for `O=C(COC(=O)c1ncc(Cl)c(Cl)c1Cl)NCc1cccs1`, the inhibition was 80.8% [at 12.3 µM] (active).

Consider `C[C@@H]1CN([C@@H](C)CO)C(=O)Cc2cc(NC(=O)C3CCCCC3)ccc2O[C@@H]1CN(C)Cc1ccncc1`, for which the inhibition was 6.59%.

In the case of `CSc1nnc(NC(=O)c2nc(S(=O)(=O)Cc3ccc(C)cc3)ncc2Cl)s1`, the inhibition was 73.8% [at 12.3 µM] (active).

Consider `C=C1c2c(Cl)ccc(O)c2C(O)=C2C(=O)[C@]3(O)C(O)=C(C(N)=O)C(=O)[C@@H](N(C)C)[C@@H]3[C@@H](O)C12` (stereo not given in full), for which the inhibition is 9.73% [at 12.3 µM].

As to `Cn1c(-c2sccc2OCc2cccc(C(F)(F)F)c2)n[nH]c1=S`, the inhibition is 63.4% [at 12.3 µM] (active).

For the compound `CCOc1c(CNCc2ccc(C(=O)O)cc2)cccc1OC`, the inhibition is 1.89% [at 12.3 µM].

With `CC(C)NC(=O)N(C)C[C@H]1Oc2ncc(-c3cccc(C#N)c3)cc2C(=O)N([C@@H](C)CO)C[C@H]1C`, the inhibition was 8.57%.

For the compound `CCCCCCCCN1C(=O)[C@@H](CC(=O)NCCCC)C[C@@]2(C(=O)OC)C1=C[C@H](C(C)(C)C)O[C@@H]2C`, the inhibition is 39.6% [at 12.3 µM].

In the case of `COC(=O)[C@]12C[C@H](CC(=O)NCc3ccc(C)o3)C(=O)N(CCC3=CCCCC3)C1=C[C@H](C(C)(C)C)O[C@@H]2C`, the inhibition was 70.3% [at 12.3 µM] (active).

Consider `C[C@@H]1CN([C@@H](C)CO)C(=O)Cc2cc(NS(=O)(=O)c3ccc(Cl)cc3)ccc2O[C@H]1CN(C)CC1CCCCC1`, for which the inhibition was 32.1%.

`Cc1noc(C)c1S(=O)(=O)Nc1ccc2c(c1)C(=O)N([C@H](C)CO)C[C@@H](C)[C@@H](CN(C)C(=O)C1CCCCC1)OCCCC[C@@H](C)O2`: the inhibition is 2.09%.

Regarding `Cc1ccc(CN(CC(=O)NC2CCCCC2)C(=O)c2csnn2)cc1`, the inhibition is -2.9% [at 12.3 µM].

`COC(=O)CN(C(=S)Nc1ccc(Cl)cc1)C1CC(=O)N(c2ccc(OC)cc2)C1=O` (stereo not given): the inhibition was -3.79% [at 12.3 µM].

Turning to `CC(=O)Nc1ccc(C(=O)/C=C/c2ccc[nH]2)cc1`, the inhibition was 3.48% [at 12.3 µM].

For the compound `CCn1c(SCC(=O)NC2CCCC2)nnc1-c1ccoc1C`, the inhibition was -2.28% [at 12.3 µM].

For the compound `CN(C)CC(=O)Nc1ccc2c(c1)[C@H]1C[C@@H](CC(=O)NCc3ccc(-c4ccccc4)cc3)O[C@H](CO)[C@H]1O2`, the inhibition is 19.8%.

On to `CCNC(=O)Nc1ccc2c(c1)C(=O)N(C)[C@H]1CC[C@@H](CC(=O)N[C@@H](C)c3ccccc3)O[C@H]1CO2`, for which the inhibition was 0.456%.

On to `O=C(CCS(=O)(=O)c1ccccc1)Nc1nc2c(s1)CCCC2`, for which the inhibition was 60.1% [at 12.3 µM] (active).

With `CO[C@@H]1CN(C)C(=O)c2cc(NC(C)=O)ccc2OC[C@H](C)N(C(=O)CC2CC2)C[C@@H]1C`, the inhibition is -18.3%.

On to `CO[C@H]1CN(C)C(=O)c2cc(NC(=O)C3CCCC3)ccc2OC[C@@H](C)N(C(=O)CC2CC2)C[C@@H]1C`, for which the inhibition was -11.3%.

On to `Cc1cc(C(C)(C)C)oc1C(=O)N(CC(=O)NC1CCCC1)Cc1ccc(Cl)cc1`, for which the inhibition was 73.7% [at 12.3 µM] (active).

With `C=CCOc1ccc(/C=C2\SC(=S)N(CCC(=O)O)C2=O)cc1`, the inhibition was 60.7% [at 12.3 µM] (active).

On to `C[C@H](CO)N1C[C@H](C)[C@H](CN(C)Cc2cccnc2)Oc2ncc(C3=CCCC3)cc2C1=O`, for which the inhibition was 0.845%.

For the compound `CCCCNc1cccc2c1S(=O)(=O)N[C@@H](C)CO2`, the inhibition was -0.896% [at 12.3 µM].

Turning to `c1ccc(Cc2c(-c3ccco3)nc3c4ccccc4ccn23)cc1`, the inhibition is 65.9% [at 12.3 µM] (active).

For `CCCC(=O)Nc1ccc(C(=O)N/N=C/c2ccc[nH]2)cc1`, the inhibition was 66.2% [at 12.3 µM] (active).

Take `Cc1ccc(S(=O)(=O)NCC[C@H]2CC[C@@H](NC(=O)C3CCOCC3)[C@@H](CO)O2)cc1`: the inhibition is 5.57%.

On to `CCOC(=O)c1[nH]c2ccccc2c1N=C(C)N(CC)CC`, for which the inhibition is -0.896% [at 12.3 µM].

On to `CN(CC(=O)NCc1cccnc1)S(=O)(=O)c1cc(Cl)ccc1Cl`, for which the inhibition was 2.11% [at 12.3 µM].

Turning to `CNC(=O)c1ccsc1NC(=O)c1ccc(S(=O)(=O)N2CCOCC2)cc1`, the inhibition was -27.2% [at 12.3 µM].

On to `CCc1ccc(CN(C)C(=O)CCc2nnc(-c3ccc(-c4ccccc4)cc3)o2)nc1`, for which the inhibition is 55.8% [at 12.3 µM] (active).

Take `CCCCOCCCNC(=O)C[C@@H]1C[C@@]2(C(=O)OC)CCCCC=C2N(CCC2=CCCCC2)C1=O`: the inhibition was 63.6% [at 12.3 µM] (active).

Take `COc1cccc(C(=O)Nc2ccc3c(c2)C(=O)N(C)[C@@H]2CC[C@H](CC(=O)NCCCN4CCOCC4)O[C@H]2CO3)c1`: the inhibition was -4.21%.

For `CC(C)OC(=O)c1sc2nc3c(cc2c1N)C(=O)CCC3`, the inhibition was -187% [at 12.3 µM].

On to `CCN1C(=O)[C@H]2[C@@H](c3ccc(C(F)(F)F)cc3)N[C@]3(CCCN(Cc4ccc(Br)cc4)C3=O)[C@H]2C1=O`, for which the inhibition is -31.5% [at 12.3 µM].

Consider `CN(C)C(=O)C[C@@H]1CC[C@H](NC(=O)NC2CCCC2)[C@H](CO)O1`, for which the inhibition was 2.96%.

As to `CCOC(=O)C1CCCN(C(=O)c2cc(-c3cccs3)oc2C)CC1` (stereo not given), the inhibition is 29.9% [at 12.3 µM].

Take `Cc1ccc(S(=O)(=O)N(C)CC(=O)N2CCc3ccccc32)cc1`: the inhibition was -5.79% [at 12.3 µM].

As to `COc1ccccc1-c1ccc2c(c1)O[C@@H](CN(C)C(=O)Nc1ccccc1)[C@H](C)CN([C@@H](C)CO)S2(=O)=O`, the inhibition was -37.6%.

`COc1ccc(-c2cc(-c3ccc(N)cc3)nc(N)c2C#N)cc1OC`: the inhibition is 22.6% [at 12.3 µM].

As for `Cn1c(=O)c2c(nc(NCCNC(=O)c3ccco3)n2Cc2ccccc2F)n(C)c1=O`, the inhibition is 0.989% [at 12.3 µM].

`C[C@H](CO)N1C[C@H](C)[C@H](CN(C)C(=O)Nc2ccc(C(F)(F)F)cc2)OCCCC[C@H](C)Oc2ccc(NC(=O)C3CCCCC3)cc2C1=O`: the inhibition is 9.61%.

Regarding `CCN(C[C@H]1N[C@@](CC)(C(=O)OC)[C@H]2C(=O)N(Cc3ccccc3)C(=O)[C@@H]12)S(=O)(=O)c1ccccc1`, the inhibition is 42% [at 12.3 µM].

For the compound `COc1ccccc1S(=O)(=O)N[C@@H]1CC[C@H](CC(=O)N2CCN(C)CC2)O[C@@H]1CO`, the inhibition was -0.692%.

Take `CNC[C@H]1Oc2cc(-c3ccc(OC)cc3)ccc2S(=O)(=O)N([C@H](C)CO)C[C@@H]1C`: the inhibition is 1.64%.

In the case of `C[C@H](NC(=O)C[C@@H]1CC[C@H](NC(=O)CN2CCOCC2)[C@H](CO)O1)c1ccccc1`, the inhibition was -13.9%.

In the case of `O=C(C[C@H]1CC[C@@H]2NC[C@H](O)COC[C@H]2O1)NCCN1CCCCC1`, the inhibition is 18.8%.

Consider `Cc1ccccc1-n1cc(CNC(=O)CC2C(=O)NCCN2C/C=C/c2ccccc2)cn1` (stereo not given), for which the inhibition was 58% [at 12.3 µM] (active).

On to `C[C@H](NC(=O)c1nc[nH]c1C(=O)NCC(=O)OC(C)(C)C)C(=O)OCc1ccccc1`, for which the inhibition is -4.51% [at 12.3 µM].

In the case of `COc1ccc(C(O)c2nc(-c3ccc4c(c3)OCO4)cs2)cc1` (stereo not given), the inhibition is -6.46% [at 12.3 µM].

Turning to `O=C(CCN1CCCCC1)N[C@@H]1C=C[C@@H](CC(=O)N2CCC(Cc3ccccc3)CC2)O[C@H]1CO`, the inhibition is 3.09%.

Regarding `CCOC(=O)[C@]12CCCC=C1N(CCC1=CCCCC1)C(=O)[C@H](CC(=O)NCCCOC)C2`, the inhibition is 20% [at 12.3 µM].
